Here are results for 39 compounds from the supplement of paper PMC12669032.

A number with no mark means an inactive call.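 The calls were made as follows: active = AUC reduced over 20% with Padj below 0.05 in at least 2 of 3 replicates; inactive = otherwise.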

The first test relates to Bacteroides stercoris. Briefly: growth AUC relative to DMSO control (median of replicates) (fraction); higher = more growth (less inhibition), active = hit call of the paper. The conditions noted are these: 20 µM; 24 h. In outline: (§1)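 In round-bottom 96-well plates sealed with pierced gas-permeable seals, gut bacterial monocultures in mGAM were grown anaerobically at 37 °C from OD600 0.05 with 20 µM compound (1% DMSO). OD600 readings were taken hourly for 24 h, and the minimum OD was set to 0. Area under the growth curve was then normalised to the plate median of solvent-only wells, or to row and column medians on the industrial chemical plate. The value given is the median of three biological replicates grown on separate days.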
For the compound `Nc1cccc(O)c1`, the “growth AUC” value is 0.939.
`CCc1cccc(C)c1NC(C)C(=O)O` (racemic): the “growth AUC” value is 0.965.
For the compound `CCc1ccc(C(c2ccc(CC)cc2)C(Cl)Cl)cc1`, the “growth AUC” value was 0.931.
Same read-out and setting: then `CC(C)N(C(=O)CS(=O)CC(=O)O)c1ccc(F)cc1` (stereo not drawn), with 0.988; and `O=[N+]([O-])c1ccc(Oc2c(Cl)cc(Cl)cc2Cl)cc1`, with 1.07; and `CCOC(=O)c1nc(C(Cl)(Cl)Cl)n(-c2ccc(Cl)cc2Cl)n1`, with 0.861.
As for `Cc1ccc2c(c1)[C@H](Nc1nc(N)nc(C(C)F)n1)[C@@H](C)C2` (stereo partly drawn), the “growth AUC” value is 1.08.
As for `CCCCCCCC(=O)Oc1c(Br)cc(C#N)cc1Br`, the “growth AUC” value is 0.842.
Still for that read-out and setting: then `CCNc1nc(N)[nH]c(=O)n1`, with 1.03.
Same read-out and setting: in the case of `CN(C)C(=O)Nc1cc(C(C)(C)C)on1` it was 0.998; in that of `O=C(NC(=O)c1c(F)cccc1F)Nc1cc(C(F)(F)F)cc(C(F)(F)F)c1Cl`, 0.849; in that of `COC(=O)CSc1cc(N=c2sc(=O)n3n2CCCC3)c(F)cc1Cl`, 1.04.
Still for that read-out and setting: then `CCN(Cc1c(F)cccc1Cl)c1c([N+](=O)[O-])cc(C(F)(F)F)cc1[N+](=O)[O-]`, with 0.27 (active); and `CCNC(=O)[C@@H](C)OC(=O)Nc1ccccc1`, with 1.06; and `CON=C(Cc1cccnc1)c1ccc(Cl)cc1Cl`, with 1.28.
Regarding `COC(=O)Nc1ccc(Cl)c(Cl)c1`, the “growth AUC” value is 0.95.
`CC[N+](CC)(CC(=O)Nc1c(C)cccc1C)Cc1ccccc1.O=C([O-])c1ccccc1`: the “growth AUC” value was 1.11.
The same measure, in the same setting: in the case of `CC(C)(C)[C@@H](O)[C@@H](Cc1ccc(Cl)cc1)n1cncn1` (mixture of isomers) it was 0.933; in that of `COCC(=O)N(c1c(C)cccc1C)C(C)C(=O)O` (stereo not drawn), 1.13.
The same measure, in the same setting: then `COC(=O)c1ccccc1S(=O)(=O)NC(=O)n1nc(OCC(C)O)n(C)c1=O` (stereo not drawn), with 0.982; and `CCOC(=O)Cc1[nH]nc2ccc(Cl)cc12`, with 1.15; and `CCCCCCCC/C=C\CCCCCCCC(N)=O`, with 0.875.
The same measure, in the same setting: then `COC1CCC2(CC1)NC(=O)C(c1cc(C)ccc1C)=C2OC1OC(CO)C(O)C(O)C1O` (stereo not drawn), with 1.21; and `COC(=O)c1ccc(C(F)(F)F)nc1S(=O)(=O)[N-]C(=O)Nc1nc(OC)cc(OC)n1.[Na+]`, with 0.908; and `COC1CCC2(CC1)NC(=O)C(c1cc(C)ccc1C)=C2O` (stereo not drawn), with 1.12.
Consider `O=C(Nc1ccc(O)cc1-c1ccc(Cl)cc1)c1cccnc1Cl`, for which the “growth AUC” value is 0.964.
Still for that read-out and setting: in the case of `Cc1nn(C)c(F)c1C(=O)Nc1ccccc1C(C)CC(C)C` (stereo not drawn) it was 1.04; in that of `O=C(NCc1ncc(C(F)(F)F)cc1Cl)c1c(Cl)cccc1Cl`, 1.17.
Same read-out and setting: in the case of `CC1COc2ccccc2N1C(=O)C(Cl)Cl` (stereo not drawn) it was 0.945; in that of `CCc1cccc(C)c1NC(=O)C(=O)O`, 0.999.
On the same count and under the same terms, then `Cc1[nH]oc(=O)c1N=Nc1ccccc1Cl`, with 0.828.
For `COc1ccccc1C(=O)NS(=O)(=O)c1ccc(C(=O)NC2CC2)cc1`, the “growth AUC” value is 1.03.
For the compound `O=C(O)c1ccc(Cl)cc1Cl`, the “growth AUC” value is 0.959.
Still for that read-out and setting: then `CCCCCCCC/C=C\CCCCCCCCCCCCC`, with 0.986; and `COC(=O)COc1ccc(Cl)cc1C`, with 1.03.
On the same count and under the same terms, in the case of `CC(C)OC(=O)N[C@H](C(=O)N[C@H](C)c1nc2ccc(F)cc2s1)C(C)C` it was 0.982; in that of `CCNc1nc(N)nc(Cl)n1`, 1.12; in that of `Cc1nn(C)c(OCC(=O)c2ccccc2)c1C(=O)c1ccc(Cl)cc1Cl`, 1.17.
As to `Cc1cc(C)c(C2=C(O)C3(CCCC3)OC2=O)c(C)c1`, the “growth AUC” value is 1.08.

In the next test the test system is Bacteroides thetaiotaomicron. The test is described as above. The conditions noted are these: 20 µM; 24 h. In outline:
as §1
For the compound `Nc1cccc(O)c1`, the “growth AUC” value is 1.03.
For the compound `CCc1cccc(C)c1NC(C)C(=O)O` (racemic), the “growth AUC” value was 1.03.
As to `CCc1ccc(C(c2ccc(CC)cc2)C(Cl)Cl)cc1`, the “growth AUC” value was 0.977.
Still for that read-out and setting: then `CC(C)N(C(=O)CS(=O)CC(=O)O)c1ccc(F)cc1` (stereo not drawn), with 0.987; and `O=[N+]([O-])c1ccc(Oc2c(Cl)cc(Cl)cc2Cl)cc1`, with 0.971.
Turning to `CCOC(=O)c1nc(C(Cl)(Cl)Cl)n(-c2ccc(Cl)cc2Cl)n1`, the “growth AUC” value is 0.966.
Still for that read-out and setting: then `Cc1ccc2c(c1)[C@H](Nc1nc(N)nc(C(C)F)n1)[C@@H](C)C2` (stereo partly drawn), with 0.975; and `CCCCCCCC(=O)Oc1c(Br)cc(C#N)cc1Br`, with 1.04.
The same measure, in the same setting: then `CCNc1nc(N)[nH]c(=O)n1`, with 0.998; and `CN(C)C(=O)Nc1cc(C(C)(C)C)on1`, with 0.995.
Same read-out and setting: in the case of `O=C(NC(=O)c1c(F)cccc1F)Nc1cc(C(F)(F)F)cc(C(F)(F)F)c1Cl` it was 0.96; in that of `COC(=O)CSc1cc(N=c2sc(=O)n3n2CCCC3)c(F)cc1Cl`, 0.94.
Consider `CCN(Cc1c(F)cccc1Cl)c1c([N+](=O)[O-])cc(C(F)(F)F)cc1[N+](=O)[O-]`, for which the “growth AUC” value is 0.934.
As for `CCNC(=O)[C@@H](C)OC(=O)Nc1ccccc1`, the “growth AUC” value was 1.01.
With `CON=C(Cc1cccnc1)c1ccc(Cl)cc1Cl`, the “growth AUC” value is 0.91.
The same measure, in the same setting: in the case of `COC(=O)Nc1ccc(Cl)c(Cl)c1` it was 0.966; in that of `CC[N+](CC)(CC(=O)Nc1c(C)cccc1C)Cc1ccccc1.O=C([O-])c1ccccc1`, 0.999.
Still for that read-out and setting: then `CC(C)(C)[C@@H](O)[C@@H](Cc1ccc(Cl)cc1)n1cncn1` (mixture of isomers), with 0.993.
The same measure, in the same setting: in the case of `COCC(=O)N(c1c(C)cccc1C)C(C)C(=O)O` (stereo not drawn) it was 1.04.
For the compound `COC(=O)c1ccccc1S(=O)(=O)NC(=O)n1nc(OCC(C)O)n(C)c1=O` (stereo not drawn), the “growth AUC” value was 0.994.
Same read-out and setting: then `CCOC(=O)Cc1[nH]nc2ccc(Cl)cc12`, with 1.01; and `CCCCCCCC/C=C\CCCCCCCC(N)=O`, with 0.982; and `COC1CCC2(CC1)NC(=O)C(c1cc(C)ccc1C)=C2OC1OC(CO)C(O)C(O)C1O` (stereo not drawn), with 0.984.
Still for that read-out and setting: then `COC(=O)c1ccc(C(F)(F)F)nc1S(=O)(=O)[N-]C(=O)Nc1nc(OC)cc(OC)n1.[Na+]`, with 0.993.
Still for that read-out and setting: then `COC1CCC2(CC1)NC(=O)C(c1cc(C)ccc1C)=C2O` (stereo not drawn), with 1.01.
With `O=C(Nc1ccc(O)cc1-c1ccc(Cl)cc1)c1cccnc1Cl`, the “growth AUC” value was 1.01.
Turning to `Cc1nn(C)c(F)c1C(=O)Nc1ccccc1C(C)CC(C)C` (stereo not drawn), the “growth AUC” value was 0.968.
On the same count and under the same terms, in the case of `O=C(NCc1ncc(C(F)(F)F)cc1Cl)c1c(Cl)cccc1Cl` it was 0.95; in that of `CC1COc2ccccc2N1C(=O)C(Cl)Cl` (stereo not drawn), 0.903; in that of `CCc1cccc(C)c1NC(=O)C(=O)O`, 0.942.
Turning to `Cc1[nH]oc(=O)c1N=Nc1ccccc1Cl`, the “growth AUC” value was 1.01.
On the same count and under the same terms, then `COc1ccccc1C(=O)NS(=O)(=O)c1ccc(C(=O)NC2CC2)cc1`, with 0.954; and `O=C(O)c1ccc(Cl)cc1Cl`, with 1.01; and `CCCCCCCC/C=C\CCCCCCCCCCCCC`, with 0.995.
On the same count and under the same terms, then `COC(=O)COc1ccc(Cl)cc1C`, with 1.01; and `CC(C)OC(=O)N[C@H](C(=O)N[C@H](C)c1nc2ccc(F)cc2s1)C(C)C`, with 1.01.
The same measure, in the same setting: then `CCNc1nc(N)nc(Cl)n1`, with 1.03; and `Cc1nn(C)c(OCC(=O)c2ccccc2)c1C(=O)c1ccc(Cl)cc1Cl`, with 0.933; and `Cc1cc(C)c(C2=C(O)C3(CCCC3)OC2=O)c(C)c1`, with 0.986.
